How the values were obtained:
Experiment in all cases: log2 ratio of Biotin-Ahx-Ub-VS probe labelling (fragment/DMSO); higher = less target engagement (more negative = stronger competition), active = hit call of the paper (q ≤ 0.05, log2 ratio ≤ -1)
Conditions in all cases: compound concentration: 200 uM; treatment time: 3 h
USP19 = target: T1, USP19 (UniProt O94966)
T1 sequence (whole entry): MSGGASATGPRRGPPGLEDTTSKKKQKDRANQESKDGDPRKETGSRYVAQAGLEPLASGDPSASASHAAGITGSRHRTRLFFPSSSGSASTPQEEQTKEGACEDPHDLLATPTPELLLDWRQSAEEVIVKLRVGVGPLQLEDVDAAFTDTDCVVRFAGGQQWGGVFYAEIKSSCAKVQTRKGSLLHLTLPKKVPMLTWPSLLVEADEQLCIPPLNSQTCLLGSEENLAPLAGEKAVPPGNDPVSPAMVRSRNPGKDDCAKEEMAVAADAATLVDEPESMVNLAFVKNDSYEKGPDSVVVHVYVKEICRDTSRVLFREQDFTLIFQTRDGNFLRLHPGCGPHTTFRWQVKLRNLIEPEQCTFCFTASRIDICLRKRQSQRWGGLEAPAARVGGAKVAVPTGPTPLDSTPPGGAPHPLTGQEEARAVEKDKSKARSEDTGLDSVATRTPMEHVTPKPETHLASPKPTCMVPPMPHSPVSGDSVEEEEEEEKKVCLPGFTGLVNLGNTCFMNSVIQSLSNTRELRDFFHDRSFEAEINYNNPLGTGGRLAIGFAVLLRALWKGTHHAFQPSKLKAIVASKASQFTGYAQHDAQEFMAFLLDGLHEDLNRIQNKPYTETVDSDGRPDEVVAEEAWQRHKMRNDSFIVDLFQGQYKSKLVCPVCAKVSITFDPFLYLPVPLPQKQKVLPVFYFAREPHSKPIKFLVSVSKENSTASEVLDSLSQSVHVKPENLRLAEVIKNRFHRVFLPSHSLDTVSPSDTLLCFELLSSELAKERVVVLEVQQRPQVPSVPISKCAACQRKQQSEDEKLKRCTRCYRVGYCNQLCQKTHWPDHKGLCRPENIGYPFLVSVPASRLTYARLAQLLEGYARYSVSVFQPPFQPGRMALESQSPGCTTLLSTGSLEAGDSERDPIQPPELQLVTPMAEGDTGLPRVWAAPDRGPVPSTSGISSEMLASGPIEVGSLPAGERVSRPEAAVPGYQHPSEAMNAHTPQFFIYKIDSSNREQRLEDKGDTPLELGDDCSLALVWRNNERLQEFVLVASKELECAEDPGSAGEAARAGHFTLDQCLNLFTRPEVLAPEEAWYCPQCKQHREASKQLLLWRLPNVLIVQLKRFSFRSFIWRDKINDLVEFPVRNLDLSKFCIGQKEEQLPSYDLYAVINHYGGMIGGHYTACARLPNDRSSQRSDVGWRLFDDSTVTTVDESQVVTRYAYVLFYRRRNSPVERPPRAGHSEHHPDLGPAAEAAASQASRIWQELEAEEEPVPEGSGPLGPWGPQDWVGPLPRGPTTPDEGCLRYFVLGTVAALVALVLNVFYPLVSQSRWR
How it was run: (§1)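 Each value is an average log2 ratio of fragment to vehicle, tested by unpaired t-test. The underlying Spectronaut label-free quantities were global-median-normalised, and only proteins with ≥2 unique peptides were included. Triplicate HEK293T lysate samples (495 µg) were exposed to fragment at 200 µM or vehicle for 3 h, then to Biotin-Ahx-Ub-VS at 0.5 µM final for 1 h, before NeutrAvidin enrichment of labelled DUBs, LysC and trypsin digestion, and diaPASEF LC-MS/MS.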

USP22 = target: T2, USP22 (UniProt Q9UPT9)
T2 sequence (whole entry): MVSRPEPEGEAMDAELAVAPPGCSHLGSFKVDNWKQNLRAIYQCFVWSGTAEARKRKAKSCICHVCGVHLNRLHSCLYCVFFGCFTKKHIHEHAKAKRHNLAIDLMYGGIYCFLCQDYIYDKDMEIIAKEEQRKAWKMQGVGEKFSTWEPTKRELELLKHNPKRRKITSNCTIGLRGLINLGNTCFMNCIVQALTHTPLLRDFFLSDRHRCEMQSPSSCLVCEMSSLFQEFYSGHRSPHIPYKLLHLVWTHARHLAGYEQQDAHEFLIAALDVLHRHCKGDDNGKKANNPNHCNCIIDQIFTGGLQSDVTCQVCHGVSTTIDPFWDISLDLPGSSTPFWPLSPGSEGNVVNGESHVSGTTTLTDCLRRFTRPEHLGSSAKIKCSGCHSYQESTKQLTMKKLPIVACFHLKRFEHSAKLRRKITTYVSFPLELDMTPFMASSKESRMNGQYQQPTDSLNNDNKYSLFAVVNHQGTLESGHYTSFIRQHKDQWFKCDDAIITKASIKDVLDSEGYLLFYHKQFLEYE
How it was run: as §1

USP24 = USP24 (UniProt Q9UPU5)
Chain of USP24 (Q9UPU5 whole entry): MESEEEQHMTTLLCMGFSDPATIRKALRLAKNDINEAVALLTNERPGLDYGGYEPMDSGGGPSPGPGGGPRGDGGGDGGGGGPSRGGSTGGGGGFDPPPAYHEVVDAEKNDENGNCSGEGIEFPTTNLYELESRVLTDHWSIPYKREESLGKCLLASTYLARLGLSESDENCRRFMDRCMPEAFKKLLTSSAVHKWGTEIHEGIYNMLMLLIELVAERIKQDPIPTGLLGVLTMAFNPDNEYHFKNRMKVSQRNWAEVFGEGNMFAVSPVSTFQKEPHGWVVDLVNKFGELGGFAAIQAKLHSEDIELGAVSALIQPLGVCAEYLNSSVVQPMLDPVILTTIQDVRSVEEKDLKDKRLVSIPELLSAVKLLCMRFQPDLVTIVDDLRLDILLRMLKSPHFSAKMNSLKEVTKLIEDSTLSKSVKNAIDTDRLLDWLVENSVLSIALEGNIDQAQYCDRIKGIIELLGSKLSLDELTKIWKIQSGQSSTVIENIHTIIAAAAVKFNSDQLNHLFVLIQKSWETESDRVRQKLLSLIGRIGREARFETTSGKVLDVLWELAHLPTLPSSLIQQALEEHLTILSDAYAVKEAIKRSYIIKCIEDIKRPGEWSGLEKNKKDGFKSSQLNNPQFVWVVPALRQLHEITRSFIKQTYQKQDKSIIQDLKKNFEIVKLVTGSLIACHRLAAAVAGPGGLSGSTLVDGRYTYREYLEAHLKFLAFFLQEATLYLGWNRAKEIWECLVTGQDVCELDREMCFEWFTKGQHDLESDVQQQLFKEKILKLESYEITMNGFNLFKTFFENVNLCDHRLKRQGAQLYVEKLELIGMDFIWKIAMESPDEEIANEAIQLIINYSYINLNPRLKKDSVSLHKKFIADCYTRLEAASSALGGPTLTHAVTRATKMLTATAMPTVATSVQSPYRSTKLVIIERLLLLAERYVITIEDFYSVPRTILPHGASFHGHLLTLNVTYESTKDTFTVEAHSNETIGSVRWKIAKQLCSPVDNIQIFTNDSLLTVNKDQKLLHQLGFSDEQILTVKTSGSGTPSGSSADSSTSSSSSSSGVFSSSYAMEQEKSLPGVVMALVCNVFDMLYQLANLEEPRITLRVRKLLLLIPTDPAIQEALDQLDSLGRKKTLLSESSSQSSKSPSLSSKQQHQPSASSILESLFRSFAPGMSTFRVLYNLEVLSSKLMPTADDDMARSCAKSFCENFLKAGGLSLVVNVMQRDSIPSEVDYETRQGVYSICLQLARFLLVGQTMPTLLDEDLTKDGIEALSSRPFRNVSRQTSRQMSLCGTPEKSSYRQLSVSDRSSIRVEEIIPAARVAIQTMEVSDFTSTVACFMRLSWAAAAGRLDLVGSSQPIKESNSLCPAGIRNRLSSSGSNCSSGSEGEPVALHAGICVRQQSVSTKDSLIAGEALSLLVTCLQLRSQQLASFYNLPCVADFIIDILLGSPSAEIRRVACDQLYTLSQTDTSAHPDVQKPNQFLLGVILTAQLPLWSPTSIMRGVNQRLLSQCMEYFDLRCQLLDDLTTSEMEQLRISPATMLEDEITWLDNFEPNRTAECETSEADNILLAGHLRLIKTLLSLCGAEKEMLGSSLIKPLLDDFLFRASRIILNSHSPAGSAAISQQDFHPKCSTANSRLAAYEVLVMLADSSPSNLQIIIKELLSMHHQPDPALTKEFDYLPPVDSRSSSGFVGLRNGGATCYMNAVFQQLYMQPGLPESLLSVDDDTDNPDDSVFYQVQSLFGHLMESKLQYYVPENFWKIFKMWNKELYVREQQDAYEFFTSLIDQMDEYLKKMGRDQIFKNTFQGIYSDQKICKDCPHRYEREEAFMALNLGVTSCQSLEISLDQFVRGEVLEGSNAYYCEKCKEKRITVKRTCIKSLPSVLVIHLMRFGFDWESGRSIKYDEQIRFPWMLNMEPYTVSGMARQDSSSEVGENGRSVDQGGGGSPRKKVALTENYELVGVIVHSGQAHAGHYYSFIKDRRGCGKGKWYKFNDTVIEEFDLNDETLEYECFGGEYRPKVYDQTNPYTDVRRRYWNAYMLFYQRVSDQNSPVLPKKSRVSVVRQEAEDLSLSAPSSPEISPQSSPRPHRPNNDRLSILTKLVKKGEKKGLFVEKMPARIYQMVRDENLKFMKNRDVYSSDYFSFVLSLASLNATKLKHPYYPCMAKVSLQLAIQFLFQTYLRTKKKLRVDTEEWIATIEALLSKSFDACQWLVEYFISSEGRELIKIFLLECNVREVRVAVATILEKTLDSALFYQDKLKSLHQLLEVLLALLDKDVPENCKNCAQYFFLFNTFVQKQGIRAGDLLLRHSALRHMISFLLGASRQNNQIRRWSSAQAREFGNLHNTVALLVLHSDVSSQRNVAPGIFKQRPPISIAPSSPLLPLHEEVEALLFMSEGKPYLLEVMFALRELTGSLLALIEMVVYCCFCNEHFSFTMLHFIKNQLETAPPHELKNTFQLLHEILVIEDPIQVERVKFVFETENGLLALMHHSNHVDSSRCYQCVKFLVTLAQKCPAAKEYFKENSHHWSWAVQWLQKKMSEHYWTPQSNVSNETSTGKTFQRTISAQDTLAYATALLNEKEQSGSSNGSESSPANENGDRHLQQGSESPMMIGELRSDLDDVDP
How it was run: as §1

USP25 = target: T3, USP25 (UniProt Q9UHP3)
T3 sequence (whole entry): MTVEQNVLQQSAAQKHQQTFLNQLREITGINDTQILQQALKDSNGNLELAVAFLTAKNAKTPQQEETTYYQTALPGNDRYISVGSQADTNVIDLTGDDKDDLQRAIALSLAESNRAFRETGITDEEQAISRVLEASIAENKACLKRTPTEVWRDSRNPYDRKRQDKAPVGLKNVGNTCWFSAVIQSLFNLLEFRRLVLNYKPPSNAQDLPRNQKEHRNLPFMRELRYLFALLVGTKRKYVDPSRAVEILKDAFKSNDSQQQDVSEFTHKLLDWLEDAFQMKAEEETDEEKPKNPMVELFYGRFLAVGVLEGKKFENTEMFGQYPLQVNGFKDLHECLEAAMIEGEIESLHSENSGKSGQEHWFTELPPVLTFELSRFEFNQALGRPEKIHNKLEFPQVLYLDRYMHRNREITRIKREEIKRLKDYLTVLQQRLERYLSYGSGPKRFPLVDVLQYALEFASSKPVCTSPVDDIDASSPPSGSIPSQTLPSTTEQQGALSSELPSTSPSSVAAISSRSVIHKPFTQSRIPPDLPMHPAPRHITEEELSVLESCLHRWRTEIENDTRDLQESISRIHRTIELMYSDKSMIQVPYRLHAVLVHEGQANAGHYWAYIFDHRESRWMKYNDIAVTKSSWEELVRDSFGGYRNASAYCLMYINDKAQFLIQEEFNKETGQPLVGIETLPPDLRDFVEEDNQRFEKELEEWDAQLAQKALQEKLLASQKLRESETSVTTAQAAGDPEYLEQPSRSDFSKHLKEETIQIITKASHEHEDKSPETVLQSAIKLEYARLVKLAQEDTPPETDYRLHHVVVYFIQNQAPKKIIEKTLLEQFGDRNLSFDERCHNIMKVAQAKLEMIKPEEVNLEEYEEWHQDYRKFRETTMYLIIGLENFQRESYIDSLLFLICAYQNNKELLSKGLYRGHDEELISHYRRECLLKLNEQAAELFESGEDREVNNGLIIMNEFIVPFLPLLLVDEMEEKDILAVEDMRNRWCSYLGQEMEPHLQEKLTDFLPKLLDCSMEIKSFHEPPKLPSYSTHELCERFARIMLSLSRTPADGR
How it was run: as §1

USP28 = target: T4, USP28 (UniProt Q96RU2)
T4 sequence (whole entry): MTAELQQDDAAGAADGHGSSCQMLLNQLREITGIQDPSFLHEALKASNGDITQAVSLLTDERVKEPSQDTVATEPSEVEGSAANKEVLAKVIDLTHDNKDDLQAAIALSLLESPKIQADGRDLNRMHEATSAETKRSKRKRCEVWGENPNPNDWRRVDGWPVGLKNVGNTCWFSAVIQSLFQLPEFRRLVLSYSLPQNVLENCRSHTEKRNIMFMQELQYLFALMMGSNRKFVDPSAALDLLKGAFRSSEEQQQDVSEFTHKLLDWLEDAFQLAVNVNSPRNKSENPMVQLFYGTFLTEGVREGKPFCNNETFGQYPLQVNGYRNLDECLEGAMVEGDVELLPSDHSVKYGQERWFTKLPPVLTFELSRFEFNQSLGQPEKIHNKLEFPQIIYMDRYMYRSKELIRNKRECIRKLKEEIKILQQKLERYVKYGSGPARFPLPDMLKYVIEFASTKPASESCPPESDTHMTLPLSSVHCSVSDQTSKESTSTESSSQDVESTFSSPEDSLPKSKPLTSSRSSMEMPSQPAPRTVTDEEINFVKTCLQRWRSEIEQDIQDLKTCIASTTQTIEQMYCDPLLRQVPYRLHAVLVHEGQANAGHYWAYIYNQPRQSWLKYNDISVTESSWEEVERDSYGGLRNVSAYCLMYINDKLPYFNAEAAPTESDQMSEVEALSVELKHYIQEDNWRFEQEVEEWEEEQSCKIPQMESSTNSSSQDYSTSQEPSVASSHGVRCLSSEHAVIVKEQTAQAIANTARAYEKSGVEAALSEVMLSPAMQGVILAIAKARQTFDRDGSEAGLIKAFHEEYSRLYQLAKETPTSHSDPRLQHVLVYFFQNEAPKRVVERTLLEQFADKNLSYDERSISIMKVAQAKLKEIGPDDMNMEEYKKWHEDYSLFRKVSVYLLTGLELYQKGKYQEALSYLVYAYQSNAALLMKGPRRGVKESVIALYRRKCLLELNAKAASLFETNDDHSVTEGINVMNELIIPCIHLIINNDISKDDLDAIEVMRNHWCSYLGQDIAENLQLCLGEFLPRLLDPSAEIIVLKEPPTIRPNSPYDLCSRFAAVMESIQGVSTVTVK
How it was run: as §1

Measured: log2 ratio of Biotin-Ahx-Ub-VS probe labelling

O=C(CCl)N1CCC(c2nc3ccccc3o2)CC1
inactive: USP19 -0.537 | USP22 -0.0192 | USP24 -0.503 | USP25 -0.466 | USP28 -0.736
